Data taken from PubChem BioAssay AID1851 (National Center for Advancing Translational Sciences (NCATS), 2009).
About 5,100 (32%) of roughly 16,000 compounds were called active. Roughly 25% stayed inconclusive and do not appear here. Some of the results follow. The source holds several records for some structures; these can differ, active in one and inactive in another. Unmarked numbers belong to inactive results. The call rests on the fitted dose curve; in most records, active means well fitted curve in the direction sought with a large enough effect; inconclusive means small, poorly fitted or top-dose-only effect, or effect the other way; inactive means no such curve, though single readings can be large or run the other way.

Target: Cytochrome P450 3A4 (Homo sapiens) (UniProt P08684)
Assay: Cytochrome panel assay with activity outcomes
Conditions: recombinant CYP, pro-luciferin dealkylation, luminescence, p450-cyp3a4; series mostly up to 57.1 µM
On the % scale 0 is the no-effect control and ±100 the full control effect.

Sequence of Cytochrome P450 3A4 (Homo sapiens) (P08684 whole entry, looked up): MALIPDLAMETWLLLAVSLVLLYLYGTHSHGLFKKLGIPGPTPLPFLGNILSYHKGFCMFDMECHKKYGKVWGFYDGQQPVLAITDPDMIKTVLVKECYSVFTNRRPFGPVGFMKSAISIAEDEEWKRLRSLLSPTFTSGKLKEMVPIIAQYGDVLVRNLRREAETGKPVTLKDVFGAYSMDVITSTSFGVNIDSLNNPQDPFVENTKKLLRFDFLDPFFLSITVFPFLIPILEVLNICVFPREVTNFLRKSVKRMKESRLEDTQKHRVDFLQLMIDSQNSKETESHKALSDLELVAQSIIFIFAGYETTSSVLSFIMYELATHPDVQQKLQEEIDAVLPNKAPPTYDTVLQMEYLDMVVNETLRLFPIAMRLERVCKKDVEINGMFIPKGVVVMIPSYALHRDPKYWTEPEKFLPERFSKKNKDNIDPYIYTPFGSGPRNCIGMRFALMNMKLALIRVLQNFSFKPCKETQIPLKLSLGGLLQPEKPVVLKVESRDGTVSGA

Compound | activity, negative = inhibition | AC50
Cc1sc2nc(SCC(=O)C(C)(C)C)n(Cc3ccco3)c(=O)c2c1C | – | 11.2 µM (active)
CCc1cc2c(NCCO)ncnc2s1 | – | inactive
CC(C)CO/N=C1/C[C@@H](O)[C@@H](O)[C@@H]2[C@H]3C(=O)N(c4ccc(F)cc4F)C(=O)[C@@H]3CC[C@H]12 | -8.15% [at 11.4 µM] | –
O=C(O)c1c2c(c(O)c3c1CN(C1CCCCC1)CO3)OCN(C1CCCCC1)C2 | -0.201% [at 11.4 µM] | –
Cc1cccc(-n2cnc(C(=O)NC3CCCCCC3)c2)n1 | – | 14.1 µM (active)
COc1ccc(C2/C(=C(/O)c3ccccc3)C(=O)C(=O)N2c2ccccn2)c(OC)c1 (centres undefined) | 1.16% [at 2.29 µM] | –
Cn1c(=O)c2c3c(sc2n2cnnc12)CCC3 | 10.9% [at 2.29 µM] | –
Cc1ccc(-c2nc3ncccn3c2NC(=O)C2CC2)cc1 | – | inactive
Cc1cc(O)c(C(C)C)cc1C1(c2cc(C(C)C)c(O)cc2C)OC(=O)c2ccccc21 | – | 1.58 µM (active)
CC(C)[C@H](NC(=O)OC(C)(C)C)[C@@H](O)CC(=O)OC(C)(C)C | -23.3% [at 11.4 µM] | –
CCn1cc(C(=O)O)c(=O)c2cnc(N3CCNCC3)nc21 | 3.01% [at 25.6 µM] | –
O=C(/C=C/c1ccccc1)NNC(=O)c1cccnc1 | -12% [at 2.29 µM] | –
CC(=O)OC[C@@H]1O[C@@H](O/N=C2/C[C@@H](O)[C@@H](O)[C@@H]3[C@@H]4C(=O)N(C[C@@H]5CCCO5)C(=O)[C@H]4CC[C@H]23)[C@H](OC(C)=O)[C@H](OC(C)=O)[C@@H]1OC(C)=O | -12.5% [at 11.4 µM] | –
COc1ccccc1CCn1c(=O)c(-c2cccc(F)c2)nc2cncnc21 | – | 3.16 µM (active)
CC(C)NC(=O)CC(=O)N/N=C/c1ccc(F)cc1 | – | inactive
Cc1noc(C)c1C(=O)N1CCC2(CC1)CN(c1ncccn1)C2 | – | inactive
COc1ccc(C(=O)Nn2cnc3ccccc3c2=O)c(OC)c1 | – | 25.1 µM (active)
COCC(=O)N1CCC2(CCCN(C(=O)Nc3cccc(C#N)c3)C2)CC1 | – | inactive
Cc1cc(=O)[nH]c2ccccc12 | – | inactive
COc1ccccc1CNc1ncnc2ccc(-c3cccc(C#N)c3)cc12 | – | 7.94 µM (active)
O=C(Nc1c2c(nn1-c1ccc(F)cc1)CS(=O)(=O)C2)C12CC3CC(CC(C3)C1)C2 | – | 8.91 µM (active)
CC(=O)OC[C@@H]1O[C@@H](O/N=C2/C[C@@H](O)[C@@H](O)[C@@H]3[C@@H]4C(=O)N(C[C@@H]5CCCO5)C(=O)[C@H]4CC[C@@H]23)[C@H](OC(C)=O)[C@H](OC(C)=O)[C@@H]1OC(C)=O | -14.3% [at 11.4 µM] | –

Compound | activity, negative = inhibition | AC50
COc1ccccc1-c1cc(Nc2ccc(F)cc2)ncn1 | – | inactive
c1ccc2c(c1)oc1c(NCCCn3ccnc3)ncnc12 | – | 0.631 µM (active)
O=C(CN(Cc1ccccc1Cl)C(=O)c1ccc(CN2CCOCC2)o1)NCC1CCCO1 (centres undefined) | – | 12.6 µM (active)
CN(C)CCCN1c2ccc(O)cc2Sc2ccc(Cl)cc21 | -18.1% [at 11.4 µM] | –
COc1ccc(C(=O)c2ccc(OC)c(OC)c2)cc1OC | – | 15.8 µM (active)
OC[C@@H]1O[C@@H](n2cnc3c(NC4CCCC4)ncnc32)[C@H](O)[C@H]1O | – | inactive
CCOc1ncccc1C(=O)OCC(=O)Nc1cc(C)ccc1C | 0.451% [at 2.29 µM] | –
OC[C@H]1NC[C@@H](O)[C@@H](O)[C@H]1O | – | inactive
NC(=O)OC[C@H](O)COc1ccc(Cl)cc1 | -3.48% [at 25.6 µM] | –
CN1CCCN(S(=O)(=O)c2ccc3c(c2)OCCO3)CC1 | – | inactive
Cc1nc(SCC(=O)NCCc2ccc(Cl)cc2)nc(C)c1C | – | 2 µM (active)
Cc1ccc(S(=O)(=O)N[C@H]2COC(=O)C/C=C\[C@@H](C)COC(=O)C/C=C\[C@@H]2C)cc1 | -13.2% [at 11.4 µM] | 3.16 µM (active)
O=[N+]([O-])c1nccn1C[C@H](O)CN1CCCCC1 | -20.2% [at 11.4 µM] | –
CSc1nc(C)c(CCOC(=O)c2ccccc2)c(=O)[nH]1 | – | inactive
CC(C)c1ccc(OCc2ccc(C(=O)N3CCN(c4ccccn4)CC3)cc2)cc1 | – | inactive
COc1ccc2nccc(SCC(=O)O)c2c1 | -8.31% [at 11.4 µM] | –
O=C(O)c1ccc(C(=O)c2ccccc2C(=O)O)cc1C(=O)O | -0.636% [at 11.4 µM] | –
CO[C@@H]1COC(=O)C/C=C\[C@H](C)[C@H](OC)COC(=O)[C@H]2CCCN2C(=O)C/C=C\[C@H]1C | -14.8% [at 11.4 µM] | –
Cc1ccccc1/C=N\NC(=O)c1csnn1 | – | inactive
Cc1ccc2c(c1)N(CCC(=O)NCc1cccnc1)C(=O)CO2 | – | 3.55 µM (active)
CC1CCCC(NC(=O)CCn2c(=O)oc3ccccc32)C1C (centres undefined) | – | 14.1 µM (active)
